Measured values from PubChem BioAssay AID1726 (National Center for Advancing Translational Sciences (NCATS), 2009).
Results filed as inconclusive are left out. The source made the active and inactive calls. Calls follow the shape of the dose curve; as a rule, active = well fitted curve in the direction sought with a large enough effect; inconclusive = small, poorly fitted or top-dose-only effect, or effect the other way, or another doubt; inactive = no such curve, though single readings can be large or run the other way.

Biological target: Epidermal growth factor receptor (Homo sapiens) (UniProt P00533)
Assay: Assay for Inhibitors of the ERK Signaling Pathway using a Homogeneous Screening Assay: EGFR T790M/L858R Kinase Inhibition
Settings: series mostly up to 65.8 µM
Source text: qHTS Assay for Inhibitors of the ERK Signaling Pathway using a Homogeneous Screening Assay
NIH Chemical Genomics Center [NCGC]
NIH Molecular Libraries Screening Centers Network [MLSCN]
Assay Submitter (PI): Dr. Wei Zheng, NCGC/NIH
The Ras/extracellular-signal-regulated kinase (ERK) mitogen activated protein (MAP) kinase signaling pathway (ERK1/2 cascade) plays is a key role in transmitting signals from the cell surface to the nucleus (Nishida and Gotoh 1993; Chang and Karin, 2001). The cascade is initiated by the small G-protein Ras, which recruits Raf […], where activation occurs. Alternatively, this pathway can be activated by elevating intracellular cAMP.
Activation of the ERK pathway is essential in increased cell division and cell survival. Sustained and constitutive activation of the ERK pathway, however, has been linked to uncontrolled cell proliferation, increased cell survival, and tumor progression. Thus, the ERK has been as an attractive target for cancer chemotherapy in the past few years (Sebolt-Leopold and Herrera, 2004). […]
The HTRF kinase assay (components supplied as kit by Cisbio) was chosen for the EGFR and EGFR mutant enzyme assays that applied the time resolved fluorescence resonance energy transfer (TR-FRET) principle. […]

Epidermal growth factor receptor (Homo sapiens), sequence (P00533 whole entry T790M/L858R, looked up): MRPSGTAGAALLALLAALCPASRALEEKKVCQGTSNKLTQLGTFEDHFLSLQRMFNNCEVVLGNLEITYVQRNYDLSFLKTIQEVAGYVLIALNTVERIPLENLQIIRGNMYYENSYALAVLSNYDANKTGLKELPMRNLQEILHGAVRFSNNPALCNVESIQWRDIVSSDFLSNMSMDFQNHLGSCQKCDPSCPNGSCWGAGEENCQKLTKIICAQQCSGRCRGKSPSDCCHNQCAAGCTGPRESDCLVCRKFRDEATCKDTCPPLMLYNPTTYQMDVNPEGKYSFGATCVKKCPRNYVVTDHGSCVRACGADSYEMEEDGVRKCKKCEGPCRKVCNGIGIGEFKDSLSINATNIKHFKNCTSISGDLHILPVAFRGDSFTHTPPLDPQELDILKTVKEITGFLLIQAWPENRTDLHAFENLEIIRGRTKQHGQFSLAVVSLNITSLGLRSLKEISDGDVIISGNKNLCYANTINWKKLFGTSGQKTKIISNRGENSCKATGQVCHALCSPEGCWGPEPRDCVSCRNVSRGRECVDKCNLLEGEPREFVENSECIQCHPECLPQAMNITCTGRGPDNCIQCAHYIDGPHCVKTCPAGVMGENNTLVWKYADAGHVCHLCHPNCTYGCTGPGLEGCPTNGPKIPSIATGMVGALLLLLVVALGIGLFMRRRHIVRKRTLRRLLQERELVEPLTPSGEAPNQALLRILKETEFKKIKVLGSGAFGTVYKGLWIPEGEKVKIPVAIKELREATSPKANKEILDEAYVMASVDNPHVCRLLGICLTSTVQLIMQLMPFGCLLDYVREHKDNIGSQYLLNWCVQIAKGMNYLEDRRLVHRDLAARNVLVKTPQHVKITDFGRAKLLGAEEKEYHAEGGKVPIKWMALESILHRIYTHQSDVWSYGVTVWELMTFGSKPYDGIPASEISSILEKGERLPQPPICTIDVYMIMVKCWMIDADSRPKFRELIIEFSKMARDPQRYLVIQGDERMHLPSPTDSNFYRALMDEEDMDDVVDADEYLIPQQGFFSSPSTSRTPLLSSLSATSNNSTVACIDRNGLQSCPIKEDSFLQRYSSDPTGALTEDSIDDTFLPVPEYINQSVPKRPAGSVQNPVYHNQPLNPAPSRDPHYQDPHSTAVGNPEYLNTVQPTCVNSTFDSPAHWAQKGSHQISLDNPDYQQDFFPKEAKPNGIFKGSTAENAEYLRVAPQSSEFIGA

SMILES	outcome
Cc1nc2c(=O)n(C)c(=O)nc-2n(C)n1	inactive
CN1CCN(c2cccc3c2C(=O)c2ccccc2C3=O)CC1	inactive
